Results as given in publication PMC4336329 (PLoS ONE, 2015).
The whole screen tested about 310,000 compounds, of which about 14,000 (4.5%) showed an effect of 50% or more. The effect is printed as a negative number. The list comes from a sample in which strong results are over-represented; it also holds similar structures and randomly drawn compounds.

Biological target: human ether-à-go-go-related gene (hERG) potassium channel (human, UniProt Q12809)
Assay: primary screen, population patch clamp on CHO cells stably expressing hERG; higher = less effect of the substance
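Further: peak tail current of the secondary pulse compared with the same well before compound.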

Chain of human ether-à-go-go-related gene (hERG) potassium channel (Q12809 whole entry, looked up): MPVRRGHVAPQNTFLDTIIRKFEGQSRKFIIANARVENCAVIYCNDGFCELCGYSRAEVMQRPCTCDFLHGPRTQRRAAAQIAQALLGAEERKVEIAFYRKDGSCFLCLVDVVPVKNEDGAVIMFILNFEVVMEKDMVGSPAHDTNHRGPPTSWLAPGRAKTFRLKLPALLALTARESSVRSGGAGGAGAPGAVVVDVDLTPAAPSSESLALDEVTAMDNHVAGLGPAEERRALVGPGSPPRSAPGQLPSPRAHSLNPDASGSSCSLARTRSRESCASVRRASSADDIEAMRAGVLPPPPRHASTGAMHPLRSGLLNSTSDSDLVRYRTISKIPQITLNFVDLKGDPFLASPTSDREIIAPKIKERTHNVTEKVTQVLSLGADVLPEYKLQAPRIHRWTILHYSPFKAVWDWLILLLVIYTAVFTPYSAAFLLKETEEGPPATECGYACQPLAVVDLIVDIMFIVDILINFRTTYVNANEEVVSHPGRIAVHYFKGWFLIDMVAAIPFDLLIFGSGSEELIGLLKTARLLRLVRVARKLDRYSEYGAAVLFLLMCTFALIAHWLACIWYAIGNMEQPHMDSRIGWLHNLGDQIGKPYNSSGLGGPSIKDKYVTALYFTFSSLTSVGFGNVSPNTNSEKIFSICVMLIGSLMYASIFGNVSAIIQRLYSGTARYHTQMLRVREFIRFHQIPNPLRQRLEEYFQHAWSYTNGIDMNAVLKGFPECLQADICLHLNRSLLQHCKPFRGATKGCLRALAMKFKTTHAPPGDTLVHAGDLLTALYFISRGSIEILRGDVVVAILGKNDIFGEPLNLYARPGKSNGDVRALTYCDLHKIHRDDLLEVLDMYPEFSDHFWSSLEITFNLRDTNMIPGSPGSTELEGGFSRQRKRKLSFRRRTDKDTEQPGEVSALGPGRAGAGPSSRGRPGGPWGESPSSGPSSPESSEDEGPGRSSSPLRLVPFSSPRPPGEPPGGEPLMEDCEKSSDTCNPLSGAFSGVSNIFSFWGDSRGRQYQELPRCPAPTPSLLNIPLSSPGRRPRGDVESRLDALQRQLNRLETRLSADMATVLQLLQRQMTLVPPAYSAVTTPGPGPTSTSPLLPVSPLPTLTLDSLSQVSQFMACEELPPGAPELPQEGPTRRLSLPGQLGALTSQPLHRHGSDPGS

Row | Compound | hERG current change (%, negative = inhibition) at 10uM [%]
1 | CCCCCn1c(SCCN2CCOCC2)nc2c1c(=O)[nH]c(=O)n2C | -66.5
2 | O=C(CN1C(=O)c2ccccc2C1=O)N1CCN(C2c3ccccc3-c3ccccc32)CC1 | -23.1
3 | Cc1cc(N2CCN(C(=O)Nc3ccccc3C#N)CC2)c2ccccc2n1 | -72.9
4 | COc1cccc(SCc2noc(C(=O)NCC3CC3)c2C(=O)NCC2CC2)c1 | -43.5
5 | O=C(CN1N=C(c2ccc(Cl)cc2)CCC1=O)NCc1cccnc1 | -26.4
6 | COc1ccc(OC)c(-c2nn(-c3ccccc3)cc2C(=O)NCC(c2ccco2)N2CCCC2)c1 (centres unmarked) | -63.7
7 | O=C(O)c1cc(=O)c2cc(Cl)ccc2o1 | 17.3
8 | O=c1c(/C=N/O)c(Nc2ccccc2)nc2ccccn12 | -13.5
9 | COc1cc2c(cc1OC)C(C)NCC2.Cl (centres unmarked) | 14.1
10 | NC(=O)CNC(=O)C1CCN(S(=O)(=O)c2ccc(-n3cnnn3)cc2)CC1 | -41.4
11 | CCN1C(=O)c2ccccc2S(=O)(=O)c2ccc(C(=O)NCCCN(CC(C)C)CC(C)C)cc21 | -12.7
12 | COc1ccc(CC(=O)Nc2cc(C)on2)cc1 | 5.74
13 | Cl.O=C(O)c1cc(S(=O)(=O)N2CCN(C(c3ccccc3)c3ccccc3)CC2)ccc1Cl | 14.7
14 | COCCNC(=O)CCC1CCN(C/C=C/c2ccccc2OC)CC1 | -3.87
15 | O=C(CCS(=O)(=O)c1cccs1)N1CCCC1 | 3.18
16 | CC(C)c1ccc(N(C(=O)c2csnn2)C(C(=O)NC2CCCC2)c2ccncc2)cc1 (centres unmarked) | -57.8
17 | O=C(/C=C/c1ccco1)NC(=S)Nc1ccc(O)c(-c2nc3ccccc3s2)c1 | 13.2
18 | CCOC(=O)CCNC(=O)N1CCCC(CCC(=O)N(C)CCc2ccccn2)C1 (centres unmarked) | -52.3
19 | O=C(Cc1ccccc1)N1CCN(Cc2ccc(F)cc2)CC1.O=C(O)C(=O)O | 2.38
20 | COc1cccc(C(=O)COc2ccc3c(C)cc(=O)oc3c2)c1 | -70.8
21 | COc1cccc(C2CNC3(CCCC(C)C3)c3[nH]c4ccccc4c32)c1OC.Cl (centres unmarked) | -23.6
22 | C=CCOC(=O)C(=O)/C=C/c1c(C)n(C)n(-c2ccccc2)c1=O | 27.2
23 | Cc1ccc2nc(-c3ccc(NS(=O)(=O)c4ccc(F)c(F)c4)cc3)sc2c1 | 23.3
24 | CCCCN(C)CCNC(=O)c1cc2c(-c3ccccc3F)nn(C)c2s1 | -48

Row | Compound | hERG current change (%, negative = inhibition) at 10uM [%]
25 | O=C(Nc1ccc(C(=O)O)cc1)/C(=C\c1ccc2c(c1)OCO2)NC(=O)c1ccc(Br)cc1 | 5.36
26 | Cc1ccc(OCCCC(=O)NCc2ccco2)c(C)c1 | 0.0372
27 | O=C(NCC1CCN(Cc2ccccc2F)CC1)Nc1cc(F)ccc1F | -59.9
28 | CCOC(=O)c1c(NC(=S)Nc2ccccc2)sc2c1CC(C)(C)SC2 | -3.74
29 | COc1cc(OC)c(OC)cc1CN1CCN(Cc2cccc(F)c2)CC1.O=C(O)C(=O)O | 10.2
30 | O=C(NCC(=O)N1CCN(S(=O)(=O)c2ccccc2F)CC1)c1ccc2ccccc2c1 | -12.2
31 | CCN(CC)CCCNC(=O)c1cc2c(-c3ccc(Cl)cc3)nn(C)c2s1 | -59.9
32 | COc1ccc(C(=O)Nc2ccc3nc(N4CCN(C)CC4)cc(C)c3c2)c(OC)c1 | -0.388
33 | COC(=O)c1[nH]c2ccc(F)cc2c1NS(=O)(=O)c1ccc(F)c(C)c1 | 0.344
34 | O=C1CC2(CCN(S(=O)(=O)c3ccccc3F)CC2)Oc2ccccc21 | -84.6
35 | Cn1c2c(c(=O)n(C)c1=O)CN(CC1CCCO1)CN2 (centres unmarked) | 9.87
36 | O=C(CSc1nncs1)Nc1cc(-c2ccccc2)nn1-c1ccccc1 | -39.1
37 | CCc1noc(C)c1C(=O)Nc1nc(-c2ccc(OC)cc2)cs1 | -6.43
38 | CC1CCN(CC(C)CNC(=O)c2cc(-c3ccccn3)nc3ccccc23)CC1 (centres unmarked) | -62.5
39 | CCn1cc2nc(SCC(=O)Nc3ccccc3F)n(Cc3ccccc3)c(=O)c2n1 | -70.6
40 | O=C(Cc1ccc(Cl)cc1)Nc1cc(S(=O)(=O)N2CCOCC2)ccc1N1CCCC1 | -37.3
41 | O=C(COc1cccc2cccnc12)N/N=C1\SCC(=O)N1Cc1ccccc1 | -44.8
42 | O=[N+]([O-])c1cccc(C2N3CCCN23)c1 (centres unmarked) | 12.3
43 | CCCCn1c(=O)n(CC(=O)Nc2ccc(C)c(Cl)c2)c(=O)c2c1ncn2Cc1ccco1 | -6.22
44 | CCCC(C)NC(=O)c1sc2nc3n(c(=O)c2c1C)CCC3 (centres unmarked) | -6.29
45 | COc1ccc(-c2cc(C(=O)N3CCN(c4ccccn4)CC3)c3ccccc3n2)cc1 | -5.51
46 | CCCN(CCC)CCCNC(=S)Nc1ccc2nc(N3CCN(CC)CC3)cc(C)c2c1 | -3.08
47 | CC1CC(c2ccccc2)n2nc(NC(=O)c3ccco3)nc2N1 (centres unmarked) | 24.6
